From PubChem BioAssay (NCATS) come the findings set out here.

Inconclusive results are not listed. Values without a mark were called inactive. The call rests on the fitted dose curve; in most records, active means well fitted activation curve with a large enough effect; inconclusive means small, poorly fitted or top-dose-only effect; inactive means flat fitted curve, though single readings scatter. *1 amine or outer side, *2 acyl side, *3 side chain or, on linkers, in order; H or OH if unused. Where a SMILES comes first, the peptide text is derived from it. [ ]: non-standard residue; d: D form. X4 = CC(C)=CCc1cc(C(O)C(N[*:1])C(=O)[*:2])ccc1O

This test is described as follows: Primary redox qHTS assay for identification of artifact compounds. (AID 1845223).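 Further: 0% = DMSO and 100% = reference compound.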 To be noted: Amplex Red/HRP redox cycling with DTT, fluorescence; series mostly up to 53.8 µM; redox activity (% of DA3003): at the top concentration. The essentials: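 Amplex Red (25 uM) and HRP (250 mU/mL) in HBSS, with compounds for 15 min, then 250 uM DTT for 30 min, room temperature, dark. Fluorescence 525/598 nm read; normalized to DMSO and 10 uM DA3003; Hill fit.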
As to `C[C@H]1CC(=O)Nc2cccc(-c3cnn(C(C)(C)C)c3)c2N1`, the “redox activity (% of DA3003)” value is -7.31%.

As for `CC12CCC(OC3OC(CO)C(O)C(OC4OC(CO)C(O)C(O)C4O)C3O)CC1CCC1C2CCC2(C)/C(=C3/COC(=O)C3)CCC12O` (stereo not given), the “redox activity (% of DA3003)” value is -14.4% [at 25.6 µM].

For the molecule `NC(=O)[C@H]1CCS[C@@H]2C[C@]3(CCCN3C(=O)Cc3ccc(NC(=O)COc4ccc(Cl)cc4Cl)cc3)C(=O)N12`, the “redox activity (% of DA3003)” value is 20.4%.

With `O=C(O)CC(=O)OC[C@H]1O[C@@H](Oc2ccc3c(c2)OC[C@H]2c4cc5c(cc4O[C@@H]32)OCO5)[C@H](O)[C@@H](O)[C@@H]1O`, the “redox activity (% of DA3003)” value was 9.77% [at 25.6 µM].

Take `COC(=O)C1=CO[C@@H](O[C@@H]2O[C@H](CO)[C@@H](O)[C@H](O)[C@H]2O)[C@@H]2[C@@](C)(O)[C@@H](OC(=O)/C=C/c3ccc(O)cc3)C[C@]12O`: the “redox activity (% of DA3003)” value is -14.6% [at 25.6 µM].

Consider `CC(C)=CCc1cc(C(O)C2NC(=O)CNC(=O)C(Cc3c[nH]c4ccccc34)NC(=O)C3CCCN3C(=O)CNC(=O)C(C(C)C)NC(=O)CNC2=O)ccc1O` (stereo not given) (cyclo(G[X4]GVGPW); configuration not given here), for which the redox activity (% of DA3003) was 10.2% [at 11.5 µM].

Turning to `C[C@@H]1CN(Cc2ccccc2)C[C@H]1c1nc2c(cnn2C2CCOCC2)c(=O)[nH]1`, the “redox activity (% of DA3003)” value is 2.97%.

Turning to `C=C[C@]1(C)C=C2CCC3C(C)(CCC[C@@]3(C)C(=O)O)C2CC1` (stereo not given in full), the “redox activity (% of DA3003)” value is 7.1%.

In the case of `C=CC(C)(CC/C=C(\C)C(=O)OC)OC1OC(COC(=O)CC(C)(O)CC(=O)O)C(OC2OC(CO)C(O)C(O)C2O)C(O)C1O` (stereo not given), the “redox activity (% of DA3003)” value is -13.8% [at 25.6 µM].

As for `O=C(NCc1cccc(O)c1)Nc1nc(-c2ccncc2)cs1`, the “redox activity (% of DA3003)” value is -0.365%.

Turning to `C[C@@H]1CC[C@]2(C(=O)O[C@@H]3O[C@H](CO)[C@@H](O)[C@H](O)[C@H]3O)CC[C@]3(C)C(=CCC4[C@@]5(C)C[C@@H](O)[C@H](O)[C@](C)(C(=O)O)C5CC[C@]43C)[C@@H]2[C@]1(C)O` (stereo not given in full), the “redox activity (% of DA3003)” value is -0.0199% [at 25.6 µM].

Consider `COC(=O)CC(O)CC(O)/C=C/c1c(C)ccc2c1C(O)CC(C)C2` (stereo not given), for which the “redox activity (% of DA3003)” value was -9.42%.

Take `O=C1OCc2cc3cccc(O[C@@H]4O[C@H](CO)[C@@H](O)[C@H](O)[C@H]4O)c3c(O)c21`: the “redox activity (% of DA3003)” value was -5.33%.

On to `C=C1C[C@@]23CCC4[C@@](C)(CCC[C@@]4(C)C(=O)OC)C2CC[C@@H]1C3` (stereo not given in full), for which the “redox activity (% of DA3003)” value was 20.4%.

As for `CC1(C)C2CC=C(COC3OC(COC4OCC(O)(CO)C4O)C(O)C(O)C3O)C1C2` (stereo not given), the “redox activity (% of DA3003)” value was -13.9% [at 25.6 µM].
